About 21,000 targets were measured; listed, in parts, are those with the largest changes and a random draw of the rest.
Compound: CC1Cc2ccccc2N1C(=O)C1CCCN(C1)C(=O)CCl (mixture of isomers) [TRIM25 ligand 11 (diastereomer mixture)]
Assay: probe-labelled cysteine peptide fold change vs DMSO (competition) (log2 fold change); higher = less target engagement (more negative = stronger competition)
Conditions: THP-1, incubation time: 4 h
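Note: competitive chemoproteomic profiling in live THP-1 cells with an iodoacetamide desthiobiotin (IA-DTB) probe, comparing probe-labelled peptide intensities in compound-treated cells against DMSO-treated controls.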

ANKRD10_Q9NXR5_140_SGSLECISALVANGAHVDLR (UniProt Q9NXR5)
probe-labelled cysteine peptide fold change (10 µM): -0.314 | probe-labelled cysteine peptide fold change (50 µM): -0.119

APOH_P02749_124_CTEEGK (UniProt P02749)
probe-labelled cysteine peptide fold change (10 µM): 0.632 | probe-labelled cysteine peptide fold change (50 µM): 0.551

ARID1A_O14497_2043_EEEQDQGVSCNK (UniProt O14497)
probe-labelled cysteine peptide fold change (10 µM): 0.662 | probe-labelled cysteine peptide fold change (50 µM): 0.268

ARPC1B_O15143_227_VAWVSHDSTVCLADADK (UniProt O15143)
probe-labelled cysteine peptide fold change (10 µM): 0.316 | probe-labelled cysteine peptide fold change (50 µM): 0.0213

ASMTL_O95671_274_AEAGEAGQATAEAECHR (UniProt O95671)
UniProt O95671, sequence (O95671 whole entry, looked up): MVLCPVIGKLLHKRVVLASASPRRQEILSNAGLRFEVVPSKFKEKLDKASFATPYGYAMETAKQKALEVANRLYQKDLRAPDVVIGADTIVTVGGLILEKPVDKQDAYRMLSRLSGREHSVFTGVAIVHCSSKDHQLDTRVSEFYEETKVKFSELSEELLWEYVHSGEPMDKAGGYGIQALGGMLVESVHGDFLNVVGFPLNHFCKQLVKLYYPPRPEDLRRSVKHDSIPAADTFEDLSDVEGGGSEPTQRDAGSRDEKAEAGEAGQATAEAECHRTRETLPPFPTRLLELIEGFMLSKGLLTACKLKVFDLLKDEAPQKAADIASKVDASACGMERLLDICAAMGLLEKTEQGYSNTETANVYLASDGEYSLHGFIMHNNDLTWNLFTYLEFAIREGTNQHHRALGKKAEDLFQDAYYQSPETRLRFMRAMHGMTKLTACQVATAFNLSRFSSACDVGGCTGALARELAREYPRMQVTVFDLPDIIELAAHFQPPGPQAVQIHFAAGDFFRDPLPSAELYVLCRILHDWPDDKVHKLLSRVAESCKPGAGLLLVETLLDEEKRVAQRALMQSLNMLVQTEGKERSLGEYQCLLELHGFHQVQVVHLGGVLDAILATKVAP
probe-labelled cysteine peptide fold change (10 µM): -0.103 | probe-labelled cysteine peptide fold change (50 µM): -0.158

AMPD2_Q01433_107_SLPGPAPCLK (UniProt Q01433)
probe-labelled cysteine peptide fold change (10 µM): -0.11 | probe-labelled cysteine peptide fold change (50 µM): -0.295

ATP6V1A_P38606_138_WDFTPCK (UniProt P38606)
UniProt P38606, sequence (P38606 whole entry, looked up): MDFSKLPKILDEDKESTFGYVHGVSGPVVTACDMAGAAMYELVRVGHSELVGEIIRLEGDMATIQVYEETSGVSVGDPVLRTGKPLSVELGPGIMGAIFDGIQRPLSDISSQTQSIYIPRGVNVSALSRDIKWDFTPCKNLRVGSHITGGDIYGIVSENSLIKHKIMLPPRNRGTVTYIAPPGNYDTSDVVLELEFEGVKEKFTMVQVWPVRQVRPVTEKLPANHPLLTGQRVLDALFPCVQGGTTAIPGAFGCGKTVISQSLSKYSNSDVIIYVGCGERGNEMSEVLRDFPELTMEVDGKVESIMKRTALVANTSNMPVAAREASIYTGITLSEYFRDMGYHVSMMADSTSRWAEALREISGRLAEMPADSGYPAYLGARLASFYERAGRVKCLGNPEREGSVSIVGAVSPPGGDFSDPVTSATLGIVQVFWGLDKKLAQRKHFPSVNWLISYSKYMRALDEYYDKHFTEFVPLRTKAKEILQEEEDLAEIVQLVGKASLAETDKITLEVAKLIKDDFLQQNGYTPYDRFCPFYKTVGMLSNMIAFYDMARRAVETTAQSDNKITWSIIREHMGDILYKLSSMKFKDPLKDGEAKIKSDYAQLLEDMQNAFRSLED
probe-labelled cysteine peptide fold change (10 µM): -0.198 | probe-labelled cysteine peptide fold change (50 µM): -0.819

AHRR_A9YTQ3_485_DVGEDQVHPPLCHFPQR (UniProt A9YTQ3)
probe-labelled cysteine peptide fold change (10 µM): 0.678 | probe-labelled cysteine peptide fold change (50 µM): 0.583

BCAT1_P54687_338_EMFGSGTACVVCPVSDILYK (UniProt P54687)
probe-labelled cysteine peptide fold change (10 µM): 0.15 | probe-labelled cysteine peptide fold change (50 µM): 0.0428

AKAP8_O43823_392+395_IQFACSVCK (UniProt O43823)
probe-labelled cysteine peptide fold change (10 µM): -0.0142 | probe-labelled cysteine peptide fold change (50 µM): 0.0345

ASAP1_Q9ULH1_652_QTALGNTVLHYCSMYSKPECLK (UniProt Q9ULH1)
probe-labelled cysteine peptide fold change (10 µM): 0.0362 | probe-labelled cysteine peptide fold change (50 µM): 0.157

ATP5S_Q99766_134_CHYIEDDCLLR (UniProt Q99766)
probe-labelled cysteine peptide fold change (10 µM): -0.0886 | probe-labelled cysteine peptide fold change (50 µM): 0.0874

ARFGEF2_Q9Y6D5_76_YFLPFELACQSK<|>ARFGEF1_Q9Y6D6_88_YFLPFELACQSK (UniProt Q9Y6D6+Q9Y6D5)
probe-labelled cysteine peptide fold change (10 µM): -0.179 | probe-labelled cysteine peptide fold change (50 µM): -0.147

APTX_Q7Z2E3_161_DAAQEAEAGTGLEPGSNSGQCSVPLK (UniProt Q7Z2E3)
probe-labelled cysteine peptide fold change (10 µM): 0.282 | probe-labelled cysteine peptide fold change (50 µM): -0.342

ARPC1B_O15143_26_TQIAICPNNHEVHIYEK (UniProt O15143)
probe-labelled cysteine peptide fold change (10 µM): 0.062 | probe-labelled cysteine peptide fold change (50 µM): 0.00851

ATIC_P31939_101_VVACNLYPFVK (UniProt P31939)
UniProt P31939, sequence (P31939 whole entry, looked up): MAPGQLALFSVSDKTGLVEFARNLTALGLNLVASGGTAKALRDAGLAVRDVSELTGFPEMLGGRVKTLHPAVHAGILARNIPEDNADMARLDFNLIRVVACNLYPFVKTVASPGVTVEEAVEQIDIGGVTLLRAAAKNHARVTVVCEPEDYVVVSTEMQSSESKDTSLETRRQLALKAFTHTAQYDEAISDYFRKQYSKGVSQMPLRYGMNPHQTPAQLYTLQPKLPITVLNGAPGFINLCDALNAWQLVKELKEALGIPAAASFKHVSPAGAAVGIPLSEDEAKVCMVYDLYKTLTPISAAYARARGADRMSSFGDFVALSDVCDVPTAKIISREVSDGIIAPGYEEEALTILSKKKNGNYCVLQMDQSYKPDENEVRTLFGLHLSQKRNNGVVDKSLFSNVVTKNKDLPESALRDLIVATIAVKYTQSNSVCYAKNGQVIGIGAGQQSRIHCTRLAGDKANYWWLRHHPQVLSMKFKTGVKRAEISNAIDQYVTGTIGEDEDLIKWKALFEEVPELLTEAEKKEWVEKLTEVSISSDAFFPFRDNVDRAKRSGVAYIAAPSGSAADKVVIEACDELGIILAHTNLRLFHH
probe-labelled cysteine peptide fold change (10 µM): -0.0132 | probe-labelled cysteine peptide fold change (50 µM): 0.0726

ARHGAP45_Q92619_528_SATISYYQMMHMQTAPLPVHFQMLCESSK (UniProt Q92619)
UniProt Q92619, sequence (Q92619 whole entry, looked up): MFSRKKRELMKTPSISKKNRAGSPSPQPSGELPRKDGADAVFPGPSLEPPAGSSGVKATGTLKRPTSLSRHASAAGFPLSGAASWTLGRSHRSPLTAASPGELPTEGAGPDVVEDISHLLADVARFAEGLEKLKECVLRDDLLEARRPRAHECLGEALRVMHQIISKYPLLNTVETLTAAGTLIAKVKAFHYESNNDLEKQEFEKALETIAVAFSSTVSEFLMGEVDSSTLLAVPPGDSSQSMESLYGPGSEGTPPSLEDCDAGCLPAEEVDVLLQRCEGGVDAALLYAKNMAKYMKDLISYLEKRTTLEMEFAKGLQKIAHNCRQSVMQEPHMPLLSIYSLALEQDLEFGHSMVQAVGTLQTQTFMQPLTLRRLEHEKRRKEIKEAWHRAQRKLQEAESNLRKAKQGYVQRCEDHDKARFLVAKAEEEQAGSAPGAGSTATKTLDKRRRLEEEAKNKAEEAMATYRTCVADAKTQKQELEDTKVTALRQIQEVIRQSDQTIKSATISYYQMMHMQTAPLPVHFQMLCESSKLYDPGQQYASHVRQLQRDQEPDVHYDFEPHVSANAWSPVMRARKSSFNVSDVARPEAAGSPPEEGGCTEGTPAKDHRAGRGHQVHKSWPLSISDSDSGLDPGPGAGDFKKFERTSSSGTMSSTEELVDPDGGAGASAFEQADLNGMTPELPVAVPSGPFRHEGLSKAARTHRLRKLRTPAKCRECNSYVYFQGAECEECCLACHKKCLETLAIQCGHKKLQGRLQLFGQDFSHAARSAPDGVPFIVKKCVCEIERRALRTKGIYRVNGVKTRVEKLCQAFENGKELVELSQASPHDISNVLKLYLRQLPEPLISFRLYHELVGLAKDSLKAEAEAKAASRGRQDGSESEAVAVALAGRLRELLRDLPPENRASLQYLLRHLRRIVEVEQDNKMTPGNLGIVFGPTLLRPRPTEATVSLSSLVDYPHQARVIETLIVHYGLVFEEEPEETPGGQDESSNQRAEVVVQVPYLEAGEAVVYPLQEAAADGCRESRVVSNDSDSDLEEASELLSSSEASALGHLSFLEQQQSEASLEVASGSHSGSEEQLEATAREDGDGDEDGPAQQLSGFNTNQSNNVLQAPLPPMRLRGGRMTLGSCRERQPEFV
probe-labelled cysteine peptide fold change (10 µM): -0.132 | probe-labelled cysteine peptide fold change (50 µM): -0.236

ANAPC11_Q9NYG5_76_WLHAQQVQQHCPMCR (UniProt Q9NYG5)
probe-labelled cysteine peptide fold change (10 µM): -0.122 | probe-labelled cysteine peptide fold change (50 µM): 0.153

ARHGAP25_P42331_154_VAGTPCGVFGQR (UniProt P42331)
probe-labelled cysteine peptide fold change (10 µM): 0.0288 | probe-labelled cysteine peptide fold change (50 µM): -0.103

AGPS_O00116_226_IVNLACK (UniProt O00116)
probe-labelled cysteine peptide fold change (10 µM): 0.221 | probe-labelled cysteine peptide fold change (50 µM): 0.311

AP2A1_O95782_492_TVFEALQAPACHENMVK (UniProt O95782)
probe-labelled cysteine peptide fold change (10 µM): 0.179 | probe-labelled cysteine peptide fold change (50 µM): 0.0904

ATF6_P18850_321_ESACQSR<|>ATF6B_Q99941_340_ESACQSR (UniProt Q99941+P18850)
probe-labelled cysteine peptide fold change (10 µM): 0.753 | probe-labelled cysteine peptide fold change (50 µM): 1.73

ARSA_P15289_493_GEDPALQICCHPGCTPR (UniProt P15289)
UniProt P15289, sequence (P15289 whole entry): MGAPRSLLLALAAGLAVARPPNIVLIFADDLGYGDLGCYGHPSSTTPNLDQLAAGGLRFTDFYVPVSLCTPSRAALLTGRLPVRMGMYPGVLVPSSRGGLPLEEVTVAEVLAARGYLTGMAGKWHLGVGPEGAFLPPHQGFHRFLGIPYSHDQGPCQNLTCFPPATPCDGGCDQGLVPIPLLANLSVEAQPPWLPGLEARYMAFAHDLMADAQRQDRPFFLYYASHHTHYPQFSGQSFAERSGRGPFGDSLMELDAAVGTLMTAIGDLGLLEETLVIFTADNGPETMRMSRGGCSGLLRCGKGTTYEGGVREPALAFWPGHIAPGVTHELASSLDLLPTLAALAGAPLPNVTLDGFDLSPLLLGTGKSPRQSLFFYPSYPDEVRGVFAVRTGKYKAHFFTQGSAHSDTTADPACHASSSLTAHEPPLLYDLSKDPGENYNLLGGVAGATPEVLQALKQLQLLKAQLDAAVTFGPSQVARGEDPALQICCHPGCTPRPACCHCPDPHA
probe-labelled cysteine peptide fold change (10 µM): 0.139 | probe-labelled cysteine peptide fold change (50 µM): 0.309

ANXA11_P50995_384_FNAVLCSR (UniProt P50995)
probe-labelled cysteine peptide fold change (10 µM): -0.0174 | probe-labelled cysteine peptide fold change (50 µM): -0.0325

ARF6_P62330_90_HYYTGTQGLIFVVDCADRDRIDEAR (UniProt P62330)
UniProt P62330, sequence (P62330 whole entry, looked up): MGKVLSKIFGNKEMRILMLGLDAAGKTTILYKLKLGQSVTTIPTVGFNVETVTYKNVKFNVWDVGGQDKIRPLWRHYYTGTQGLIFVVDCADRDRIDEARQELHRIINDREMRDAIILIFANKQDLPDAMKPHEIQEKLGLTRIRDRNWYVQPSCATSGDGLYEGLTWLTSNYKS
probe-labelled cysteine peptide fold change (10 µM): -0.368 | probe-labelled cysteine peptide fold change (50 µM): 0.0425

ARRB2_P32121_270_CPVAQLEQDDQVSPSSTFCK (UniProt P32121)
probe-labelled cysteine peptide fold change (10 µM): 0.677 | probe-labelled cysteine peptide fold change (50 µM): 0.57

AIP_O00170_78_LPVWETIVCTMR (UniProt O00170)
UniProt O00170, sequence (O00170 whole entry, looked up): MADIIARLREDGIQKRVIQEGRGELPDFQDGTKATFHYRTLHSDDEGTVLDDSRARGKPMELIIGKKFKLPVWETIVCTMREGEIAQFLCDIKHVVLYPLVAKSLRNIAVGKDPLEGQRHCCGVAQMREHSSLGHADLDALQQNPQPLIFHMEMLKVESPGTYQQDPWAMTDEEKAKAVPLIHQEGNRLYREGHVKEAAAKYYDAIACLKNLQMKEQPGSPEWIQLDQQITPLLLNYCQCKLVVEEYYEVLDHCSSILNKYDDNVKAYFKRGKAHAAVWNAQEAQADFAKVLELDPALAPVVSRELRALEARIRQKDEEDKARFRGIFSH
probe-labelled cysteine peptide fold change (10 µM): -0.126 | probe-labelled cysteine peptide fold change (50 µM): 1.17

ALG11_Q2TAA5_72_NQMVIAFFHPYCNAGGGGER (UniProt Q2TAA5)
UniProt Q2TAA5, sequence (Q2TAA5 whole entry, looked up): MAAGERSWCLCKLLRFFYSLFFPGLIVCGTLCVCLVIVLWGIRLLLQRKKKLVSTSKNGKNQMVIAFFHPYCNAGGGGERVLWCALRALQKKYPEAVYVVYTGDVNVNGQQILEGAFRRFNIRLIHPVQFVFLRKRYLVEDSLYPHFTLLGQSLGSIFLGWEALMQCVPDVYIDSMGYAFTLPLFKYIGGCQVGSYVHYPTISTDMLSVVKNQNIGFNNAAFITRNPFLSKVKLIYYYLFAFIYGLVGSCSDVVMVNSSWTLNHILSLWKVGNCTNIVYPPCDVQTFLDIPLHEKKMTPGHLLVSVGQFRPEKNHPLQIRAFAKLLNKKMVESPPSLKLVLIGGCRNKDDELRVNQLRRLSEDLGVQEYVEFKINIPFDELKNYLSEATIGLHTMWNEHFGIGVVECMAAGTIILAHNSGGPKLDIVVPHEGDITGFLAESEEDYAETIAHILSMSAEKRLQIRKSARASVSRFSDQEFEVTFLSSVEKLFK
probe-labelled cysteine peptide fold change (10 µM): -0.0377 | probe-labelled cysteine peptide fold change (50 µM): -0.618

ANTXR1_Q9H6X2_257_VLCSFK (UniProt Q9H6X2)
probe-labelled cysteine peptide fold change (10 µM): 0.067 | probe-labelled cysteine peptide fold change (50 µM): 0.257

ATP5F1A_P25705_244_KLYCIYVAIGQK (UniProt P25705)
UniProt P25705, sequence (P25705 whole entry, looked up): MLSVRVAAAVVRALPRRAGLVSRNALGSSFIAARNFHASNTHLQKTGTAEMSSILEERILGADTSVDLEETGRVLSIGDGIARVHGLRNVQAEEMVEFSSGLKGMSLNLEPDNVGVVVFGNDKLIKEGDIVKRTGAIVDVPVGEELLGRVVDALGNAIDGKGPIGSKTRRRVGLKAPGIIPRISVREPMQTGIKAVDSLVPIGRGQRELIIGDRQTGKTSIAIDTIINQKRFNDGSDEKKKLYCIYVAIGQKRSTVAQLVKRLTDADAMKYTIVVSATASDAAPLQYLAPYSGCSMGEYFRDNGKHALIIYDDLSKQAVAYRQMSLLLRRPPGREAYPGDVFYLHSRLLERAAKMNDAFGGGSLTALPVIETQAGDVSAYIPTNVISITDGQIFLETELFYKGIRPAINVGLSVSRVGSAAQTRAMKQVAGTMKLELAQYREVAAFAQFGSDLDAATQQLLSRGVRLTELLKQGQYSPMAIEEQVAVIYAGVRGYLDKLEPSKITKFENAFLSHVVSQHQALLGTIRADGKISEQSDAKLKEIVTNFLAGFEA
probe-labelled cysteine peptide fold change (10 µM): -0.433 | probe-labelled cysteine peptide fold change (50 µM): 0.0534

BIN2_Q9UBW5_205_IGCYVTIFQNISNLR (UniProt Q9UBW5)
probe-labelled cysteine peptide fold change (10 µM): 0.21 | probe-labelled cysteine peptide fold change (50 µM): 0.194

ANKRD50_Q9ULJ7_113_QALAFHFCK (UniProt Q9ULJ7)
probe-labelled cysteine peptide fold change (10 µM): 0.472 | probe-labelled cysteine peptide fold change (50 µM): 0.778

AKAP17A_Q02040_17_AAATIVHDTSEAVELCPAYGLYLK (UniProt Q02040)
probe-labelled cysteine peptide fold change (10 µM): 0.583 | probe-labelled cysteine peptide fold change (50 µM): 0.399
